CYP2C19 act: cytochrome P450 2C19 (human) activation; P33261; recombinant CYP2C19, luciferin-H EGE luminescence; active compounds read high; 0 = fully inhibited enzyme, 1 = untreated enzyme; activation factor at 5 µM; 96,000 tested, under 10 active; AID 1025;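 active = activation factor of at least 2 at 5 µM in the primary screen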
Cav3 T inh: human Cav3.2 channel inhibition, primary screen; Cav3.2-expressing cells, Fluo-4 calcium fluorescence FDSS; active compounds read low; O95180; B-score at 10 µM; 100,000 tested, 4% active; AID 449739;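 active = single-dose well whose peak fluorescence ratio is a statistical outlier from its plate by either plate-standardised score or position-corrected B-score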
CYP2C9 inh: human CYP2C9 inhibition; CYP2C9 Supersomes, luciferin-H conversion, luminescence; inhibition, % at 5 µM; 96,000 tested, 20% active; AID 777;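 active = blocking of liver enzyme CYP2C9 beyond about 50% at 5 µM, limit read from the data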
CYP2C19 inhib: human CYP2C19 inhibition | CYP2C19 Supersomes, luciferin-H EGE luminescence, 30 min | P33261 | 96,000 tested, 21% active | inhibition, % at 5 µM | AID 778;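 active = CYP2C19 inhibition above a set limit at 5 µM in the primary screen, cut at about 50% in these data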
CYP2C9 activ: activators of human CYP2C9. recombinant CYP2C9, luciferin-H conversion, luminescence; active compounds read high; factor 1 = untreated enzyme, 0 = blocked. activation factor at 5 µM. 96,000 tested, 1.4% active;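 active = activation factor of 2 or more for CYP2C9 at a 5 µM dose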
Hits are given with their value; 0 = inactive; - = no result shown. Compounds with a hit are over-represented: about 27% of the library has one in this group of screens.

SMILES | CYP2C19 act | Cav3 T inh | CYP2C9 inh | CYP2C19 inhib | CYP2C9 activ
CCS(=O)(=O)c1ccc2oc(SCC(=O)NCCC3=CCCCC3)nc2c1 | 0 | - | 72 | 0 | 0
CC(C)NC(=O)NC(=O)COC(=O)CCOc1ccccc1 | 0 | 0 | 0 | 0 | 0
CCOCCCn1c(=N)c(C(=O)NCc2ccc3c(c2)OCO3)cc2c(=O)n3ccccc3nc21 | 0 | - | 0 | 0 | 0
ONC(=Nc1ccc(Cl)cc1)c1ccc(Cl)cc1 | 0 | - | 55.4 | 70.8 | 0
CCOC(=O)C1=C(C)N(CCCC(=O)O)C(=O)NC1c1ccc(C(F)(F)F)cc1 (stereo not given) | - | 0 | - | - | -
CCn1c(C)c(/C=N/Nc2nc3ccccc3s2)c2ccccc21 | 0 | 0 | 0 | 0 | 0
COCC(=O)Nc1c(C(=O)Nc2cccc(OC)c2)oc2ccccc12 | 0 | 0 | 64 | 0 | 0
CCCN(Cc1cc2cc(C)ccc2[nH]c1=O)C(=O)c1cccc(OC)c1 | 0 | 0 | 58 | 64 | 0
NC(=O)NCc1ccc(Cl)cc1 | 0 | 0 | 0 | 0 | 0
Nn1c(SCC(=O)NCc2ccccc2)nnc1C1CC1 | 0 | 0 | 0 | 0 | 0
O=C(NC1CCCCC1)N(CCO)Cc1cc2cc3c(cc2[nH]c1=O)OCCO3 | 0 | 0 | 53.2 | 0 | 0
Cc1ccccc1-c1nnn(CC(=O)N2CCN(S(=O)(=O)c3ccc(Cl)cc3)CC2)n1 | 0 | - | 0 | 61.8 | 0
CC(=O)c1sc(NC(=O)c2cc3c(C)nn(-c4ccccc4)c3s2)nc1C | 0 | 0 | 0 | 0 | 0
c1nc(NCC2CCCO2)c2[nH]cnc2n1 (stereo not given) | - | 0 | - | - | -
NC(=O)NC(c1ccccc1)c1ccccc1F (stereo not given) | 0 | 0 | 0 | 72.1 | 0
COc1ccc(S(=O)(=O)N(C)c2ccc(C(=O)N3CCOCC3)cc2)cc1 | 0 | 0 | 0 | 0 | 0
Cc1cccc(N2C(=O)CC(SC(=Nc3ccccc3)Nc3ccccc3)C2=O)c1 (stereo not given) | 0 | 0 | 0 | 0 | 0
CCC(=O)N1CCCc2cc(S(=O)(=O)N3CCN(c4ccccn4)CC3)ccc21 | 0 | 0 | 80 | 50 | 0
CCCCn1c(N)c(Sc2ccc(C)cc2)c(=O)[nH]c1=O | 0 | 0 | 0 | 52.9 | 0
O=C(CN(C(=O)c1ccc(Cl)cc1)N1C(=O)C2CCCCC2C1=O)c1ccc(Cl)cc1 (stereo not given) | 0 | 0 | 0 | 0 | 0
COc1ccc(OCc2nnc(SC(C)C(=O)Nc3nccs3)n2-c2ccccc2)cc1 (stereo not given) | 0 | 0 | 60 | 0 | 0
CCCCCCCCCCCC1=C(O)C(=O)C=C(O)C1=O | - | 0 | - | - | -
CCOC(=O)Cc1csc(SCC(=O)Nc2cccc(Cl)c2)n1 | 0 | -3.81 | 65.6 | 0 | 0
Cc1c(C(=O)NCc2cccnc2)sc2ncn(CC(=O)N3CCCCC3C)c(=O)c12 (stereo not given) | 0 | 0 | 0 | 0 | 0
COc1ccc(Cn2nnnc2C(c2ccccc2)N2CCN(C3CCCC3)CC2)cc1 (stereo not given) | 0 | 0 | 0 | 77.7 | 0
SMILES | CYP2C19 act | Cav3 T inh | CYP2C9 inh | CYP2C19 inhib | CYP2C9 activ
CN1CCN(C(=O)CN(CCc2ccccc2)S(C)(=O)=O)CC1 | 0 | - | 0 | 0 | 0
CCOC(=O)C1CCCN(C(=O)CSc2nccn2C)C1 (stereo not given) | 0 | 0 | 0 | 55 | 0
COC(=O)c1ccc(NS(=O)(=O)c2ccc(OC)cc2)cc1 | 0 | 0 | 89.1 | 0 | 0
CN(C)C(=O)CN(c1ccc2c(c1)OCO2)S(C)(=O)=O | 0 | 0 | 0 | 0 | 0
Clc1ccccc1-c1nc(N/N=C/c2cccnc2)c2ccccc2n1 | 0 | 0 | 69.1 | 0 | 0
COc1ccc(C(=O)NC(=S)NCc2ccccc2)cc1 | 0 | - | 0 | 0 | 0
COC(=O)c1ccc(C)c(NC(=O)CN(c2cc(OC)ccc2OC)S(C)(=O)=O)c1 | 0 | 0 | 0 | 56 | 0
CCOc1cccc(NC(=O)C2CC(=O)NC(=Nc3ccccc3)S2)c1 (stereo not given) | 0 | -4.9 | 62 | 0 | 0
CCN1CCN(Cc2nc3c(c(=O)n(C)c(=O)n3C)n2CCc2ccccc2)CC1 | - | 0 | - | - | -
O=C(NCc1ccccn1)C1CCN(S(=O)(=O)c2cnc[nH]2)CC1 | 0 | 0 | 0 | 0 | 0
CC1(C)CC(=O)C(C(=O)/C=C/NCCc2ccccc2)C(=O)C1 | 0 | 0 | 74 | 0 | 0
C=CCN(CC=C)Cc1ccc(C(=O)OC)o1 | 0 | 0 | 0 | 0 | 0
CCn1ccnc1C(O)c1ccccc1OC (stereo not given) | - | 0 | - | - | -
CCOC(=O)/C(=N\Nc1cc(C(F)(F)F)ccc1Cl)N(CC)CC | 0 | 0 | 0 | 80.1 | 0
CCSc1nc(N)c2c3c(sc2n1)CCC3 | 0 | 0 | 0 | 96.1 | 0
CC1CCCN(CCCNC(=O)CCn2nc(-c3ccccc3)ccc2=O)C1 (stereo not given) | 0 | - | 87.0 | 0 | 0
CC(C)C(=O)NCCn1ccc2ccccc21 | 0 | 0 | 0 | 57 | 0
CN1CCN(C(=O)CCCOc2cc(=O)n(C)c3ccccc23)CC1 | 0 | 0 | 0 | 0 | 0
O=S(=O)(N/N=C1\CC(c2ccccc2)Oc2ccccc21)c1ccccc1 (stereo not given) | 0 | -7.7 | 0 | 0 | 0
C(=N\N1CCN(C2c3ccccc3-c3ccccc32)CC1)/c1ccccn1 | 0 | 0 | 0 | 0 | 0
COc1cc(/C=C2\OC(=O)c3c(OC)cccc32)ccc1O | 0 | - | 94.6 | 96.6 | 0
COc1nnc(-c2ccc(C)c(S(=O)(=O)NCCO)c2)c2ccccc12 | 0 | 0 | 0 | 0 | 0
COc1ccc(S(=O)(=O)N2CCN(c3ccccn3)CC2)cc1OC | 0 | 0 | 0 | 70 | 0
C=CCn1c(NC(=O)c2ccco2)c(S(=O)(=O)c2ccccc2)c2nc3ccccc3nc21 | 0 | - | 66.2 | 0 | 0
OC1(Cc2ccn[nH]2)CCCCC1 | 0 | 0 | 0 | 0 | 0
SMILES | CYP2C19 act | Cav3 T inh | CYP2C9 inh | CYP2C19 inhib | CYP2C9 activ
CCn1c(=O)c(C(=O)Nn2c(C)nc3ccccc3c2=O)c(O)c2ccccc21 | 0 | -6.1 | 0 | 0 | 0
O=C(CSc1ccc(-c2ccccc2)nn1)NCc1ccco1 | - | 0 | - | - | -
O=C1C2C3C=CC(C2C(=O)N1C1CCCCC1)C1C(=O)N(C2CCCCC2)C(=O)C31 (stereo not given) | 0 | 0 | 0 | 0 | 0
CCOC(=O)N1CCN(C(=O)CCn2c(=S)[nH]c3cc(OCC)c(OCC)cc3c2=O)CC1 | 0 | - | 0 | 0 | 0
COC(=O)c1cc(Br)c(=O)n(-c2ccc(C(C)=O)cc2)c1 | 0 | - | 0 | 0 | 0
c1ccc(-c2nc(NCc3cccnc3)c3oc4ccccc4c3n2)cc1 | 0 | 0 | 57.7 | 0 | 0
CC(C)[C@@H]1C=C(C(=O)O)O[C@H](OCCCCO)C1 | - | 0 | - | - | -
CCOc1cc2[nH]c(=O)n(Cc3cccc(OC)c3)c(=O)c2cc1OCC | 0 | 0 | 0 | 0 | 0
O=C(CSc1cccc(C(F)(F)F)c1)Nc1ccc(Cl)cc1Cl | 0 | 0 | 0 | 96 | 0

From PubChem
